Reference: PubChem BioAssay (Tox21)
Inconclusive results are not listed. A call without a number means that no potency is given here. Active and inactive are the calls of the source. Calls come from the whole dose curve; as a rule, active = well fitted curve in the direction sought with a large enough effect in the repeat runs; inconclusive = weak or mixed curves; inactive = no such curve, though single readings can be large; an effect the other way counts as inactive or inconclusive.

target: Luciferin 4-monooxygenase (Photinus pyralis) (UniProt P08659); test: qHTS assay to identify small molecule inhibitors of firefly luciferase (AID 1224835); note: nearly all actives have a fitted effect of over 25% in size; conditions: purified P. pyralis luciferase, luminescence inhibition; series mostly up to 115 µM
Outline: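 Quantitative HTS format; KM concentrations of both substrates. Purified P. pyralis FLuc activity quantified from luminescence images.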
Potency is the fitted concentration of half-maximal effect.

Chain of Luciferin 4-monooxygenase (Photinus pyralis) (P08659 whole entry, looked up): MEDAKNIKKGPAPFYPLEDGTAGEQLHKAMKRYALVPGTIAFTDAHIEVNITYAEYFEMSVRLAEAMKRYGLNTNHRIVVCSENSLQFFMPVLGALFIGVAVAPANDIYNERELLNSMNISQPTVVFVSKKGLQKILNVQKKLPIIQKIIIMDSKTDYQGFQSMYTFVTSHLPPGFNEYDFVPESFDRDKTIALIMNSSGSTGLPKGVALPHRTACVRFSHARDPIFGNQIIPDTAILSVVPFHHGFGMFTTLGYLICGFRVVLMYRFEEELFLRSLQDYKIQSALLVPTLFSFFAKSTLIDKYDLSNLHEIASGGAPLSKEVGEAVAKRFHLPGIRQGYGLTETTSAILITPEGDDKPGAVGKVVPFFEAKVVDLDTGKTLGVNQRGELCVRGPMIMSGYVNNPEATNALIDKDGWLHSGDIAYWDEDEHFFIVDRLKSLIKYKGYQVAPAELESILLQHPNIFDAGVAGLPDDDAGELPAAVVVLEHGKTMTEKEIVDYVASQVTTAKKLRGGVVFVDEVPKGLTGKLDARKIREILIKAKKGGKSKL

SMILES | Potency
FC(F)C(F)(F)OCC(Cn1cncn1)c1ccc(Cl)cc1Cl (configuration not stated) | inactive
COC(=O)c1ccccc1S(=O)(=O)NC(=O)Nc1nc(C)nc(OC)n1 | inactive
O=C(NC(=O)c1ccccc1Cl)Nc1ccc(OC(F)(F)F)cc1 | inactive
CC(Cc1ccccc1)N(C)Cc1ccco1 (configuration not stated) | inactive
CSSC | inactive
Nc1ccc(N=Nc2ccccc2)cc1 | 2.24 µM (active)
Nc1nc(N)nc(Cl)n1 | inactive
O=C(Nc1ccc(F)cc1F)c1cccnc1Oc1cccc(C(F)(F)F)c1 | inactive
CCN(CC)C(=O)N[C@@H]1C=C2c3cccc4[nH]cc(c34)C[C@@H]2N(C)C1 | inactive
CCC[CH2][Sn]([CH2]CCC)([CH2]CCC)[CH2]CCC | inactive
CNC(=O)CSP(=O)(OC)OC | inactive
Clc1cc(Cl)c(-c2cc(Cl)c(Cl)cc2Cl)cc1Cl | inactive
CCCCON=O | inactive
CC(C)NCC(O)c1ccccc1Cl (configuration not stated) | inactive
C[C@H]1[C@H](c2ccc(Cl)cc2)SC(=O)N1C(=O)NC1CCCCC1 | inactive
C#CCO | inactive

SMILES | Potency
Cc1cc2c3c(c1)C(c1ccccc1)=N[C@@H](NC(=O)c1ccncc1)C(=O)N3CC2 | inactive
BrCCCBr | inactive
N#Cc1ccc(N(CC(N)=O)CC(F)(F)F)cc1C(F)(F)F | inactive
CCNc1nc(NC(C)C(C)C)nc(SC)n1 (configuration not stated) | inactive
O=[N+]([O-])c1cccc2cccc([N+](=O)[O-])c12 | inactive
COCCC#N | inactive
CCCCCCCCCCCCCCn1cc[n+](C)c1 | inactive
C[N+]1(C)[C@@H]2CC[C@H]1CC(OC(=O)C(CO)c1ccccc1)C2 (some centres not stated) | inactive
C=CC(=C)C | inactive
O=C(N[C@H]1N=C(c2ccccc2F)c2cccc3c2N(CC3)C1=O)c1cc2ccccc2[nH]1 | inactive
Cc1ccn2nc(S(=O)(=O)Nc3c(F)cccc3F)nc2n1 | inactive
O=[N+]([O-])c1ccccc1-c1ccccc1 | inactive
CC1CN1 (configuration not stated) | inactive
CC(Cc1ccc2c(c1)OCO2)NO (configuration not stated) | inactive
O=[N+]([O-])c1ccc(CCl)cc1 | inactive
CC1CCCC1 | inactive

system: not listed separately; test: qHTS assay to identify small molecule agonists of the constitutive androstane receptor (CAR) signaling pathway - cell viability counter screen (AID 1224836); conditions: HepG2-CYP2B6-hCAR viability, CellTiter-Fluor, 23 h, PK11195 added to every well; series mostly up to 92.4 µM; note: nearly all actives have a fitted effect of over 45% in size
Outline: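 Cells were seeded and incubated 4 hrs. Compounds were added across 15 concentrations together with PK11195 at 0.75 uM final. Plates were incubated 23 hrs at 37 C. CellTiter-Fluor was added and fluorescence measured.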

SMILES | Potency
COC(=O)c1ccccc1S(=O)(=O)NC(=O)Nc1nc(C)nc(OC)n1 | inactive
O=C(NC(=O)c1ccccc1Cl)Nc1ccc(OC(F)(F)F)cc1 | inactive
CC(Cc1ccccc1)N(C)Cc1ccco1 (configuration not stated) | inactive
Nc1nc(N)nc(Cl)n1 | inactive
O=C(Nc1ccc(F)cc1F)c1cccnc1Oc1cccc(C(F)(F)F)c1 | inactive
COP(=S)(OC)Oc1nc(Cl)c(Cl)cc1Cl | inactive
ClSC(Cl)(Cl)Cl | inactive
CCN(CC)C(=O)N[C@@H]1C=C2c3cccc4[nH]cc(c34)C[C@@H]2N(C)C1 | inactive
CCC[CH2][Sn]([CH2]CCC)([CH2]CCC)[CH2]CCC | 15.4 µM (active)
CNC(=O)CSP(=O)(OC)OC | inactive
Clc1cc(Cl)c(-c2cc(Cl)c(Cl)cc2Cl)cc1Cl | inactive
CCCCON=O | inactive
CC(C)NCC(O)c1ccccc1Cl (configuration not stated) | inactive
C[C@H]1[C@H](c2ccc(Cl)cc2)SC(=O)N1C(=O)NC1CCCCC1 | inactive
C#CCO | inactive
Cc1cc2c3c(c1)C(c1ccccc1)=N[C@@H](NC(=O)c1ccncc1)C(=O)N3CC2 | inactive
COc1ccc(Cc2nccc3cc(OC)c(OC)cc23)cc1OC | inactive
BrCCCBr | inactive

SMILES | Potency
N#Cc1ccc(N(CC(N)=O)CC(F)(F)F)cc1C(F)(F)F | inactive
CCNc1nc(NC(C)C(C)C)nc(SC)n1 (configuration not stated) | inactive
O=[N+]([O-])c1cccc2cccc([N+](=O)[O-])c12 | inactive
COCCC#N | inactive
C[N+]1(C)[C@@H]2CC[C@H]1CC(OC(=O)C(CO)c1ccccc1)C2 (some centres not stated) | inactive
C=CC(=C)C | inactive
O=C(N[C@H]1N=C(c2ccccc2F)c2cccc3c2N(CC3)C1=O)c1cc2ccccc2[nH]1 | inactive
Cc1ccn2nc(S(=O)(=O)Nc3c(F)cccc3F)nc2n1 | inactive
O=[N+]([O-])c1ccccc1-c1ccccc1 | inactive
CN1[C@@H]2CC[C@H]1CC(O)C2 (some centres not stated) | inactive
CN | inactive
CC(C)=CCN1CC[C@@]2(C)c3cc(O)ccc3C[C@@H]1[C@@H]2C | inactive
CC1CN1 (configuration not stated) | inactive
CC(Cc1ccc2c(c1)OCO2)NO (configuration not stated) | inactive
O=[N+]([O-])c1ccc(CCl)cc1 | inactive
CC1CCCC1 | inactive
Oc1ccc([C@H]2CNCc3c2ccc(O)c3O)cc1O | inactive

system: not listed separately; test: qHTS assay to identify small molecule antagonists of the constitutive androstane receptor (CAR) signaling pathway - cell viability counter screen (AID 1224837); conditions: HepG2-CYP2B6-hCAR viability, CellTiter-Fluor, 23 h, co-treated with 50 nM CITCO; series mostly up to 92.4 µM; note: nearly all actives have a fitted effect of over 45% in size
Outline: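 To flag cytotoxic false antagonists, HepG2 hCAR/CYP2B6-2.2kb cells were treated 23 hr with 15-concentration compound series and 50 nM CITCO at 37 C/5% CO2; CellTiter-Fluor fluorescence was the measured end point.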

SMILES | Potency
COC(=O)c1ccccc1S(=O)(=O)NC(=O)Nc1nc(C)nc(OC)n1 | inactive
O=C(NC(=O)c1ccccc1Cl)Nc1ccc(OC(F)(F)F)cc1 | inactive
CC(Cc1ccccc1)N(C)Cc1ccco1 (configuration not stated) | inactive
Nc1nc(N)nc(Cl)n1 | inactive
O=C(Nc1ccc(F)cc1F)c1cccnc1Oc1cccc(C(F)(F)F)c1 | inactive
COP(=S)(OC)Oc1nc(Cl)c(Cl)cc1Cl | inactive
ClSC(Cl)(Cl)Cl | inactive
CCN(CC)C(=O)N[C@@H]1C=C2c3cccc4[nH]cc(c34)C[C@@H]2N(C)C1 | inactive
CCC[CH2][Sn]([CH2]CCC)([CH2]CCC)[CH2]CCC | 24.3 µM (active)
CNC(=O)CSP(=O)(OC)OC | inactive
Clc1cc(Cl)c(-c2cc(Cl)c(Cl)cc2Cl)cc1Cl | inactive
CCCCON=O | inactive
CC(C)NCC(O)c1ccccc1Cl (configuration not stated) | inactive
C[C@H]1[C@H](c2ccc(Cl)cc2)SC(=O)N1C(=O)NC1CCCCC1 | inactive
C#CCO | inactive
Cc1cc2c3c(c1)C(c1ccccc1)=N[C@@H](NC(=O)c1ccncc1)C(=O)N3CC2 | inactive
COc1ccc(Cc2nccc3cc(OC)c(OC)cc23)cc1OC | inactive
BrCCCBr | inactive

SMILES | Potency
N#Cc1ccc(N(CC(N)=O)CC(F)(F)F)cc1C(F)(F)F | inactive
CCNc1nc(NC(C)C(C)C)nc(SC)n1 (configuration not stated) | inactive
O=[N+]([O-])c1cccc2cccc([N+](=O)[O-])c12 | inactive
COCCC#N | inactive
C[N+]1(C)[C@@H]2CC[C@H]1CC(OC(=O)C(CO)c1ccccc1)C2 (some centres not stated) | inactive
C=CC(=C)C | inactive
O=C(N[C@H]1N=C(c2ccccc2F)c2cccc3c2N(CC3)C1=O)c1cc2ccccc2[nH]1 | inactive
Cc1ccn2nc(S(=O)(=O)Nc3c(F)cccc3F)nc2n1 | inactive
O=[N+]([O-])c1ccccc1-c1ccccc1 | inactive
CN1[C@@H]2CC[C@H]1CC(O)C2 (some centres not stated) | inactive
CN | inactive
CC(C)=CCN1CC[C@@]2(C)c3cc(O)ccc3C[C@@H]1[C@@H]2C | inactive
CC1CN1 (configuration not stated) | inactive
CC(Cc1ccc2c(c1)OCO2)NO (configuration not stated) | inactive
O=[N+]([O-])c1ccc(CCl)cc1 | inactive
CC1CCCC1 | inactive
Oc1ccc([C@H]2CNCc3c2ccc(O)c3O)cc1O | inactive
